Screening results (PubChem)
A selection: hits, their analogues and other compounds. The true share with any hit is near 6.3%.
NADH enzymes – inhibitors of PK/LDH coupling enzymes, profiling panel, artefact control, biochemical, MLSMR library | hit rate 0.02% among 65,000 | coupled PK/LDH NADH assays, four targets | IC50, µM (top dose mostly 10 µM), for the others: top-dose inhibition;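 active = single-dose screening hits from any of four coupled enzyme assays that gave an IC50 when retested across doses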;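 note: the DPM-DC format reads NADH fluorescence rather than 340 nm absorbance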
A340 absorber – compound light absorbance at 340 nm, profiling panel, artefact control, biochemical, MLSMR library, data from PS, PMK, MK assays | compound absorbance at 340 nm, fold over control | fold change at 10 µM | 65,000 tested, under 10 active;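 active = at 10 µM dose, initial 340 nm absorbance at least 2 fold that of control wells; inactive = change under 2 fold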;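 note: initial absorbance extrapolated from kinetic A340 decline of NADH oxidation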
Spn MK inh – S. pneumoniae MK inhibitors, primary screen, biochemical, PK/LDH-coupled NADH absorbance; mevalonate kinase [Streptococcus pneumoniae D39]; AID 555, 2006; inhibition, % at 10 µM; hit rate 0.48% among 65,000; purified MK, PK/LDH-coupled NADH absorbance 340 nm;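 active = ranked among the strongest by inhibition in the single 10 µM screen, a fixed top-ranked set picked for dose follow-up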
Spn PMK inh – S. pneumoniae PMK inhibitors, primary screen, biochemical, mevalonate pathway, pilot trial included. phosphomevalonate kinase (Streptococcus pneumoniae D39). purified PMK, PK/LDH-coupled NADH absorbance 340 nm. inhibition, % at 10 µM. hit rate 0.49% among 65,000. AID 539, 2006;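 active = top-ranked compounds by inhibition in the single 10 µM screen, taking a fixed number of the strongest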;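 note: 0% = full reaction with DMSO carrier and 100% = background rate without enzyme reaction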
DPM-DC inhibit – S. pneumoniae DPM-DC inhibitors, primary screen, biochemical, PK/LDH-coupled NADH fluorescence; diphosphomevalonate decarboxylase (Streptococcus pneumoniae D39); purified DPM-DC; calls only at 10 µM; hit rate 0.49% among 65,000; AID 556, 2006;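 active = the 320 compounds with the highest percent inhibition in the single-dose primary screen, excluding strongly autofluorescent ones, cut at about 32% in these data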;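 note: kinetic rate of NADH fluorescence loss reporting ADP formed by the decarboxylase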
Fluor 339 460 – intrinsic fluorescence of library compounds, ex339/em460 – biochemical, MLSMR library, data from DPM-DC assay, artefact control, profiling panel; compound autofluorescence, ex339/em460 nm, NADH buffer; active compounds read high; 1 = no-compound wells, NADH background; fluorescence fold increase at 10 µM; hit rate 5.5% among 65,000; AID 709, 2007;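 active = at 10 µM, mean starting fluorescence two-fold or more over control wells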;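 note: signal is the first read of a kinetic run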
Starred values were filed as active, the others as inactive; i = inactive; · = not tested or not shown; + = active, no number.

SMILES	NADH enzymes	A340 absorber	Spn MK inh	Spn PMK inh	DPM-DC inhibit	Fluor 339 460
C/C(=N\O)c1ccc2c3ccccc3n(C)c2c1	10%	1	11	1	i	2.7*
CCOC(=O)c1c(NC(=O)c2cc(C3CC3)on2)sc(C(C)=O)c1C	0%	1.1	0	0	i	1.2
Cc1ccccc1OCCCCCn1ccnc1	1%	1.1	0	4	i	1.1
Cc1cc(C)n(C(=O)CNC(=O)COc2ccccc2)n1	7%	1	12	8	i	1.1
Cc1cc(S(=O)(=O)N2CCC(NC(=O)C34CC5CC(CC(C5)C3)C4)CC2)ccc1-n1cnnn1	8%	0.99	9	12	i	1.1
O=C(Nc1ccc(-c2nc3cccnc3s2)cc1)c1ccco1	0%	1.3	0	0	·	2.1*
Cc1nn(CCC(=O)O)c2nc(-c3cccnc3)cc(C(F)(F)F)c12	5%	1.1	5	5	·	4.9*
CCN1CCN(Cc2c(O)c(Cl)cc3c(C)cc(=O)oc23)CC1	0%	1.1	0	0	·	2.2*
Cc1c(Cl)cccc1NC(=O)CCN1CCCC(C)C1 (stereo not given)	0%	1.1	0	0	i	1.1
Cc1cc2nncn2c(Cc2ccccc2)n1	5%	1	9	5	i	1.1
Cc1ccc(-c2nc3cc(N)ccc3o2)cc1	3%	1.1	10	5	·	2
CCOCCCn1c(=N)c(C(=O)Nc2cc(C)on2)cc2c(=O)n3ccccc3nc21	1%	1	1	0	·	2.1*
CCOC(=O)c1[nH]c(Cc2[nH]c(C(=O)OCC)c(C)c2CCC(=O)OC)c(CCC(=O)OC)c1C	1%	1.1	3	1	i	1.1
Nc1ccccc1-c1nnc(SCc2ccccc2F)[nH]c1=O	3%	1.1	3	5	i	1.2
Cc1ccc2cc3cc(C(=O)NCc4ccc5c(c4)OCO5)oc3nc2c1	2%	1.1	2	1	·	5.2*
COCCN1CCn2c(nc3cc(NC(=O)NC4CCCCC4)ccc32)C1	9%	1	9	8	·	3.7*
O=c1c2c(nc3c(-c4cccc(Br)c4)c[nH]n13)CCCC2	7%	1	0	14	i	2.7*
CN1C(=O)c2ccccc2N(C)C1c1cccs1 (stereo not given)	6%	0.98	5	7	·	3.9*
CN1CCN(C(=O)c2cnn3c(C(F)F)cc(C4CC4)nc23)CC1	4%	0.99	9	0	i	1.1
O=C1C(=O)N(CCCn2ccnc2)C(c2cccnc2)/C1=C(/O)c1ccc(Cl)cc1 (stereo not given)	8%	1.1	5	12	i	1
CCS(=O)(=O)NCCc1csc(C)n1	28%	1	77*	8	i	1.1
O=c1c2ccccc2c(/C=N/n2cnnc2)c(O)n1-c1ccccc1F	13%	1	9	14	i	3*
COc1cc(NC(=O)Cn2nnc(-c3ccccc3N)n2)cc(OC)c1	5%	0.99	3	11	i	1.1
Cc1ccc(OCc2nc(C#N)c(NCCCn3ccnc3)o2)cc1	9%	0.99	7	16	i	0.96
COc1ccc(-c2nc(CN3CCC(C(=O)N4CCc5ccccc54)CC3)c(C)o2)cc1OC	2%	1	7	0	i	1.1
SMILES	NADH enzymes	A340 absorber	Spn MK inh	Spn PMK inh	DPM-DC inhibit	Fluor 339 460
COc1ccccc1-n1c(=S)sc2c(=O)n(Cc3ccco3)c(SC)nc21	1%	1.1	1	2	i	1.1
Cc1cc(-c2cc(-c3ccc(Cl)cc3)nc(N)c2C#N)co1	11%	1	17	4	·	2.3*
COC(=O)c1c(N)n(-c2ccc(N3CCOCC3)cc2)c2nc3ccccc3nc12	2%	1.1	0	7	i	1
Cc1cnc(SCCc2ccncc2)nc1C	6%	1.1	16	3	+	1.1
CCOC(=O)C1CCCN(C(=O)c2cnn3c(C(F)F)cc(-c4ccc(C)cc4)nc23)C1 (stereo not given)	8%	1.1	6	4	i	2.3*
Cc1ccc2nc3ccc(N4CCN(C)CC4)nn3c(=O)c2c1	6%	1.1	0	7	i	2.3*
CC(C)Cn1c(N)c(C(=O)COC(=O)c2cc(-c3ccco3)nc3ccccc23)c(=O)n(C)c1=O	1%	1	0	0	·	2.1*
COC(=O)c1ccccc1NC(=O)CSc1nnc(Cc2ccc(Cl)cc2)o1	6%	1	11	6	i	1.1
CC(=O)Nc1cc2c(cc1C(C)=O)OCCO2	3%	1.1	0	5	·	3.6*
COc1ccc(-c2nnc3sc(COc4ccccc4)nn23)cc1	3%	1	0	10	i	1.1
CCCCC(=O)NC(Nc1ccc(C)cn1)(C(=O)OCC)C(F)(F)F (stereo not given)	2%	1	0	5	i	1.1
CC1(C)CC(n2c(NCCO)nc3c(c2=O)C2(CCCC2)Cc2ccccc2-3)CCO1 (stereo not given)	12%	1.1	6	17	·	2*
CCOC(=O)N1CCN(C(=O)Nc2ccc3nc(C)c(C)nc3c2)CC1	7%	1.1	8	5	·	2.2*
COc1ccccc1N1CCN(C(=O)c2ccc(Br)s2)CC1	3%	1	9	0	i	1
CNC(=O)c1cc2c(=O)n3cc(C)ccc3nc2n(Cc2ccco2)c1=N	4%	1	3	3	i	2*
COc1ccc(NC(=O)C2CC(=O)OC2(C)C)cc1 (stereo not given)	1%	1	1	0	·	2.2*
COc1ccc(-n2c(=O)c3c4c(sc3n(CC(=O)NCc3ccco3)c2=O)CCC4)c(OC)c1	22%	1	63*	3	i	1.1
CCN(CC)S(=O)(=O)c1ccc2[nH]cc(C(=O)NCCN3CCCCC3C)c(=O)c2c1 (stereo not given)	8%	1.1	0	13	i	3*
CN1CCc2c(sc3c2c(=O)n(-c2ccccc2)c2nnc(SCc4ccc(F)cc4)n32)C1	5%	1	3	+	i	1.4
Cc1nn(-c2ccccc2)c2nc(N)c(C#N)c(-c3ccc(F)cc3)c12	9%	1	11	6	·	3.8*
O=C(Nc1ccc(N2CCOCC2)cc1)c1ccc2nc(-c3ccco3)c(-c3ccco3)nc2c1	6%	1.1	10	5	i	1
CC(=O)c1ccc(NS(=O)(=O)Cc2ccccc2)cc1	4%	1.1	5	2	i	1
